Experimental data taken from PubChem BioAssay (NCI).
The panel holds about 83,000 compounds, 20% with a hit somewhere; the sample as a whole holds those more often.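 Cell lines were cultured in 96-well plates, exposed to a single compound concentration, and assessed for percent growth 48 hours later.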 A number with no mark means an inactive call. Active and inactive are the calls of the source. How the source made its calls: active means growth percent below 10; inactive means the rest.

Columns and labels:
Assay in all cases: NCI-60 one-dose screen, 48 h (100 = growth as untreated, 0 = no growth, -100 = all killed)
Settings in all cases: 10 µM unless noted
[1] = test system: NCI-H23 lung
[2] = test system: NCI-H226 lung
[3] = test system: NCI-H322M lung
[4] = test system: HOP-62 NSCLC
[5] = test system: NCI-H460 lung
[6] = test system: HOP-92 NSCLC
[7] = test system: NCI-H522 lung
[8] = test system: A549/ATCC NSCLC
[9] = test system: 786-0 renal
[10] = test system: COLO 205 colon

## Cn1cc(C(=O)c2nc(-c3c[nH]c4ccccc34)no2)c2cc(F)ccc21
[1]
  growth: 65.1%
[2]
  growth: 75.7%
[3]
  growth: 62.3%
[4]
  growth: 30.5%
[5]
  growth: 14.1%
[6]
  growth: 43.6%
[7]
  growth: 2.36% (active)
[8]
  growth: 40.6%
[9]
  growth: 54.6%
[10]
  growth: 34.7%

## Oc1c(Br)cc(Br)c2ccc(Cn3cc(-c4ccc(C(F)(F)F)cc4)nn3)nc12
[1]
  growth: 84.7%
[2]
  growth: 85%
[3]
  growth: 103%
[4]
  growth: 98.9%
[5]
  growth: 103%
[6]
  growth: 21.5%
[7]
  growth: -43.5% (active)
[8]
  growth: 103%
[9]
  growth: 96.9%
[10]
  growth: 59.7%

## O=C(O)CCN1C(=O)/C(=C/C(Cl)=C/c2ccccc2)SC1=S
[1]
  growth: 21.3%
[2]
  growth: 23.6%
[3]
  growth: 61%
[4]
  growth: 53.9%
[5]
  growth: 16.6%
[6]
  growth: 53.7%
[7]
  growth: 10.6%
[8]
  growth: 44.8%
[9]
  growth: 9.92% (active)
[10]
  growth: 13%

## CCN(CC)S(=O)(=O)c1ccc(S(=O)(=O)N2CCC[C@@H](C(=O)N3CCN(c4nc(C(C)C)no4)CC3)C2)cc1
[1]
  growth: 50%
[2]
  growth: 82.1%
[3]
  growth: 88.7%
[4]
  growth: 66.8%
[5]
  growth: 70.8%
[6]
  growth: 77.1%
[7]
  growth: 60.2%
[8]
  growth: 67.1%
[9]
  growth: 89.6%
[10]
  growth: 102%

## COc1ccc(C(=O)C/C(=C\c2ccc(Cl)cc2)C(=O)NCc2ccccc2)cc1
[1]
  growth: 90.6%
[2]
  growth: 73.4%
[3]
  growth: 84.5%
[4]
  growth: 82.6%
[5]
  growth: 74.4%
[6]
  growth: 86.2%
[7]
  growth: 60.7%
[8]
  growth: 84.7%
[9]
  growth: 99.2%
[10]
  growth: 108%

## COc1ccc(C(=O)c2cc3c(N)c(C(=O)Nc4ccc(C)cc4)sc3nc2C)cc1
[1]
  growth: 43.3%
[2]
  growth: 57.2%
[3]
  growth: 48.9%
[4]
  growth: 36.3%
[5]
  growth: 4.1% (active)
[6]
  growth: 70.8%
[7]
  growth: 13.3%
[8]
  growth: 22.3%
[9]
  growth: 42.9%
[10]
  growth: 18.7%

## C=C(C)[C@@H]1CC[C@]2(C(=O)N3CCOCC3)CC[C@]3(C)[C@H](CC[C@@H]4[C@@]5(C)C/C(=C/c6ccncc6)C(=O)C(C)(C)[C@@H]5CC[C@]43C)[C@@H]12
[1]
  growth: 61.7%
[2]
  growth: 42.9%
[3]
  growth: 86.8%
[4]
  growth: 80.8%
[5]
  growth: 49.7%
[6]
  growth: 39.5%
[7]
  growth: 50.3%
[8]
  growth: 42.4%
[9]
  growth: 76.4%
[10]
  growth: 51.5%

## Nc1ncnc2c1c(-c1cccc(Cl)c1)nn2CC(=O)N1CCOCC1
[1]
  growth: 97.5%
[2]
  growth: 93%
[3]
  growth: 102%
[4]
  growth: 109%
[5]
  growth: 107%
[6]
  growth: 105%
[7]
  growth: 102%
[8]
  growth: 99.9%
[9]
  growth: 94.8%
[10]
  growth: 116%

## CN(C)CCNC(=O)c1cc2c3cc(Cl)ccc3[nH]c2c2ncccc12
[1]
  growth: 32.5%
[2]
  growth: 25%
[3]
  growth: 31.4%
[4]
  growth: 24.4%
[5]
  growth: -0.295% (active)
[6]
  growth: 2.92% (active)
[7]
  growth: 21.2%
[8]
  growth: 9.53% (active)
[9]
  growth: 11.4%
[10]
  growth: -17.9% (active)

## c1cc2c(ccc3[nH]c(-c4ccc5[nH]ncc5c4)c4c(c32)CCCC4)n1
[1]
  growth: 74.3%
[2]
  growth: 58.6%
[3]
  growth: 92.2%
[4]
  growth: 42.5%
[5]
  growth: 22.3%
[6]
  growth: 40%
[7]
  growth: 47.4%
[8]
  growth: 32.5%
[9]
  growth: 56%
[10]
  growth: 58%

## CCCCCCCCCc1ccc(OCCOCCOCCOCCOCCOCCOCCOCCOCCO)cc1
[1]
  growth: 7.69% (active)
[2]
  growth: 17.3%
[3]
  growth: 57.3%
[4]
  growth: 128%
[5]
  growth: 11.2%
[6]
  growth: -9.71% (active)
[7]
  growth: -9.88% (active)
[8]
  growth: 17.3%
[9]
  growth: 27.4%
[10]
  growth: 109%

## CCCCNC(=O)CC1=C(C)/C(=C/c2[nH]c(-c3ccc[nH]3)cc2OC)N=C1C
[1]
  growth: 48.6%
[2]
  growth: 36.7%
[3]
  growth: 50%
[4]
  growth: 50.5%
[5]
  growth: 7.8% (active)
[6]
  growth: -19.8% (active)
[7]
  growth: 17%
[8]
  growth: 12.4%
[9]
  growth: 16.1%
[10]
  growth: 17.2%

## CC1CCN(S(=O)(=O)c2ccc(S(=O)(=O)N3CCCC(c4nc5c(nnn5Cc5cccc(Cl)c5)c(=O)[nH]4)C3)cc2)CC1 (stereo not given)
[1]
  growth: 65.4%
[2]
  growth: 75.2%
[3]
  growth: 61.3%
[4]
  growth: 57.2%
[5]
  growth: 23.9%
[6]
  growth: 56%
[7]
  growth: 33.7%
[8]
  growth: 64.8%
[9]
  growth: 64.4%
[10]
  growth: 91.3%

## COc1cc2c(c(OC)c1OC)CCC(c1cccc(C(=O)Nc3cccc(Cl)c3)c1)O2 (stereo not given)
[1]
  growth: 85.8%
[2]
  growth: 65.6%
[3]
  growth: 51.7%
[4]
  growth: 79.6%
[5]
  growth: 85%
[6]
  growth: 8.45% (active)
[7]
  growth: 51.7%
[8]
  growth: 61.6%
[9]
  growth: 79.8%
[10]
  growth: 76.7%

## Cc1nc2sc(C(=O)Nc3cccc4ccccc34)c(N)c2cc1C(O)c1ccccc1 (stereo not given)
[1]
  growth: 7.51% (active)
[2]
  growth: 46.1%
[3]
  growth: 51.4%
[4]
  growth: 20.4%
[5]
  growth: 0.274% (active)
[6]
  growth: 34%
[7]
  growth: -25.3% (active)
[8]
  growth: 9.88% (active)
[9]
  growth: 16.1%
[10]
  growth: -58.2% (active)

## CCn1cc(C(=O)O)c(=O)c2cc(F)c(N3CCN(CC(=O)Nc4ccc(S(=O)(=O)Nc5nccc(C)n5)cc4)C(C)C3)c(F)c21 (stereo not given)
[1]
  growth: 103%
[2]
  growth: 97.1%
[3]
  growth: 104%
[4]
  growth: 103%
[5]
  growth: 104%
[6]
  growth: 119%
[7]
  growth: 105%
[8]
  growth: 111%
[9]
  growth: 112%
[10]
  growth: 118%

## Nc1cnc(C(=O)NNc2nc3cc(F)ccc3n3cccc23)cn1
[1]
  growth: 44%
[2]
  growth: 49.5%
[3]
  growth: 26.3%
[4]
  growth: 33%
[5]
  growth: 7.9% (active)
[6]
  growth: 64.2%
[7]
  growth: 16.7%
[8]
  growth: 38.8%
[9]
  growth: 37.7%
[10]
  growth: 9.48% (active)

## Cc1cc(=O)n(C(=O)Nc2ccccc2Cl)c2cc(O)ccc12
[1]
  growth: 98.6%
[2]
  growth: 98.7%
[3]
  growth: 88.7%
[4]
  growth: 89.2%
[5]
  growth: 100%
[6]
  growth: 79.7%
[7]
  growth: 95.2%
[8]
  growth: 101%
[9]
  growth: 103%
[10]
  growth: 100%

## Oc1c(Br)cc(Br)c2ccc(Cn3cc(-c4ccccc4C(F)(F)F)nn3)nc12
[1]
  growth: 106%
[2]
  growth: 98.6%
[3]
  growth: 104%
[4]
  growth: 103%
[5]
  growth: 101%
[6]
  growth: 88.8%
[7]
  growth: 24.6%
[8]
  growth: 99.6%
[9]
  growth: 105%
[10]
  growth: 95.7%

## Ic1ccc(OCCCCn2ccnc2)cc1
[1]
  growth: 66.6%
[2]
  growth: 80.5%
[3]
  growth: 85.3%
[4]
  growth: 72.3%
[5]
  growth: 92.5%
[6]
  growth: 34.7%
[7]
  growth: 67.4%
[8]
  growth: 78.1%
[9]
  growth: 83.7%
[10]
  growth: 29.3%

## O=C(OC(CO)C(=O)NC12CC3CC(CC(C3)C1)C2)c1ccc(Cl)cc1 (stereo not given)
[1]
  growth: 105%
[2]
  growth: 92.4%
[3]
  growth: 102%
[4]
  growth: 103%
[5]
  growth: 107%
[6]
  growth: 87.2%
[7]
  growth: 99.3%
[8]
  growth: 97.2%
[9]
  growth: 101%
[10]
  growth: 110%

## CN(C)CC1CCC(CN(C)C)C1=O (stereo not given)
[1]
  growth: 114%
[2]
  growth: 101%
[3]
  growth: 110%
[4]
  growth: 106%
[5]
  growth: 111%
[6]
  growth: 100%
[7]
  growth: 95.3%
[8]
  growth: 110%
[9]
  growth: 102%
[10]
  growth: 103%

## CCC(C(=O)[C@@H](C)[C@@H](O)[C@H](C)[C@@H]1O[C@@H]([C@@H](CC)C(=O)ONC(=O)c2ccccc2)CC[C@@H]1C)[C@H]1O[C@]2(C=CC(=O)[C@]3(CC[C@@](C)([C@H]4CC[C@](O)(CC)[C@H](C)O4)O3)O2)[C@H](C)C[C@@H]1C (stereo not given in full)
[1]
  growth: -49.7% (active)
[2]
  growth: 42%
[3]
  growth: 37.4%
[4]
  growth: 26.5%
[5]
  growth: -57.8% (active)
[6]
  growth: -62.2% (active)
[7]
  growth: -25.9% (active)
[8]
  growth: -19.6% (active)
[9]
  growth: 9.1% (active)
[10]
  growth: -26% (active)

## Cn1ccnc1C(=O)/C=C/c1ccc(C(=O)Nc2ccccc2O)cc1
[1]
  growth: 30.6%
[2]
  growth: 63.4%
[3]
  growth: 45.3%
[4]
  growth: 12.7%
[5]
  growth: 8.78% (active)
[6]
  growth: 81.4%
[7]
  growth: 60.4%
[8]
  growth: 31.2%
[9]
  growth: 9.95% (active)
[10]
  growth: 56.5%

## NC(=O)c1cccc(-n2ccc3cc(NC(=O)c4ccc(N5CCOCC5)c(C(F)(F)F)c4)ccc32)n1
[1]
  growth: 77.5%
[2]
  growth: 66.3%
[3]
  growth: 57.1%
[4]
  growth: 44.5%
[5]
  growth: 43.8%
[6]
  growth: 66.8%
[7]
  growth: 58.9%
[8]
  growth: 42.7%
[9]
  growth: 19.1%
[10]
  growth: 34.4%
